Rows were chosen to be rich in hits. Some 5.9% of all compounds tested hit in one or more screens of this group.
ALR H2O2 inh: inhibitors of human sulfhydryl oxidase ALR; P55789; purified ALR, DTT oxidation, H2O2 HRP-luminol luminescence; inhibition, % (concentration not given with the values); hit rate 3.8% among 290,000;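 active means mean replicate inhibition above about 79%, with every replicate also reaching it, limit read from the data; inconclusive means only one of the two criteria met; inactive means mean below limit and not every replicate reaching it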
Target sequence (P55789 whole entry, looked up): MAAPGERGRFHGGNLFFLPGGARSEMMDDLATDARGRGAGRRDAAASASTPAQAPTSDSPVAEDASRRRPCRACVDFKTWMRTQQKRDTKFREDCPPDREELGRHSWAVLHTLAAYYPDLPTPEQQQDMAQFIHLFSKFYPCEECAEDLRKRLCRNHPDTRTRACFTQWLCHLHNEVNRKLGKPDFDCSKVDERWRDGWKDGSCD
LANA-H2A inh: blocks KSHV LANA binding to histone H2A/H2B; inhibition, % (test concentration not listed); AID 2629; hit rate 0.6% among 320,000; Q9QR71; cell-free LANA-H2A/H2B peptide, fluorescence polarization; in the data active means inhibition mostly above about 10%, no sharp cut-off; inactive means mostly below about 6.7%
PRMT1 FP inh: blocks human protein arginine methyltransferase 1; Q99873; recombinant PRMT1, activity-based probe fluorescence polarization; inhibition, % at 2.79 µM; hit rate 1.3% among 370,000; AID 652257;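 active means inhibition above about 21% made by adding two undisclosed values, limit read from the data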
Rtt109 Vps75: inhibitors of Candida albicans Rtt109/Vps75 histone acetyltransferase | purified Rtt109/Vps75, ThioGlo CoA-SH fluorescence, 4 h | inhibition, % at 34.9 µM | AID 540336 | Q5AAJ8 | hit rate 0.16% among 330,000;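 active means inhibition of at least 50% in every replicate; inconclusive means best replicate reaches 50% inhibition but some replicates fall short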
Target sequence (Q5AAJ8 whole entry, looked up): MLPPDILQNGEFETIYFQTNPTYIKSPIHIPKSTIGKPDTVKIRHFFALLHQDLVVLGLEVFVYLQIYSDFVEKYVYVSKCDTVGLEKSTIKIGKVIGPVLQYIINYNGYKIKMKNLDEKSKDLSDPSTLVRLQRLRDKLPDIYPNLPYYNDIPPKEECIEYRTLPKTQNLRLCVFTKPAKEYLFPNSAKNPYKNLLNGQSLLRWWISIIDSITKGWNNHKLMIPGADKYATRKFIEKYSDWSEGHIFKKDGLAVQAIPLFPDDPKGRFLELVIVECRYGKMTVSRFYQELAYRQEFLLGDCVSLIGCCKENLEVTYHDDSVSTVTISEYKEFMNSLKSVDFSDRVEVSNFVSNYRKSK
ABHD5 PLIN5 PPI: blocks binding of human ABHD5 to perilipin-5. Split G. princeps luciferase complementation, luminescence, 4 h. inhibition, % at 4 µM. Q00G26+Q8WTS1. hit rate 0.78% among 360,000;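 active means inhibition above the mean inhibition across every tested compound plus 3 SD, cut at about 22% in these data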;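 further: 0% = DMSO only wells and the 100% control is not disclosed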
rCAG RNA binder: r(CAG) repeat RNA binding; hit rate 1.3% among 370,000; AID 651821; inhibition, % at 3 µM; TO-PRO-1 dye displacement fluorescence;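 active means inhibition above the plate cutoff, the mean of all test compounds on that plate plus 3 SD, cut at about 35% in these data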;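 further: 0% = DMSO alone and 100% = 100 µM mitoxantrone as full dye displacement; higher means more dye released from RNA so lower well fluorescence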
ABHD5 PLIN5 conf: confirmation of human ABHD5-PLIN5 interaction inhibitors | biochemical ABHD5-PLIN5 interaction, luminescence | hit rate 67% among 2,200 | shares compounds with ABHD5 PLIN5 PPI | inhibition, % at 4 µM; in the data active means inhibition above about 23%;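 further: 0% = DMSO vehicle wells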
HNF4 split-luc: HNF4 split-luciferase signal hit, counter-screen | shares compounds with ABHD5 PLIN5 PPI | HNF4 dimerization, luminescence, biochemical | inhibition, % at 4 µM | hit rate 77% among 2,200;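 active means mean inhibition across replicate wells exceeding the computed hit threshold, cut at about 13% in these data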;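 further: light from luciferase halves that rejoin when HNF4 fusion proteins dimerize; 0% = DMSO only wells and the 100% control is not given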
rCAG bind conf: r(CAG) RNA repeat binding, confirmation | inhibition, % at 3 µM | hit rate 70% among 4,300 | shares compounds with rCAG RNA binder | TO-PRO-1 dye displacement fluorescence | AID 652065;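 active means inhibition above a per-plate cutoff, the mean inhibition of sample wells plus 3 SD, cut at about 35% in these data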;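 further: loss of TO-PRO-1 fluorescence as compound displaces dye from 1x1 AA loop RNA; 0% = DMSO only wells and 100% = 100 µM mitoxantrone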
dCAG dye counter: DNA CAG dye complex inhibition counter-screen | shares compounds with rCAG RNA binder | hit rate 94% among 4,300 | d(CAG) DNA oligo TO-PRO-1 dye displacement, fluorescence | AID 652068 | inhibition, % at 3 µM;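 active means inhibition above its plate's cutoff, the mean test-well inhibition plus 3 SD, cut at about 4.8% in these data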;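 further: 0% = DNA dye mix with DMSO and 100% = 100 µM mitoxantrone; hits displace the dye from DNA and so lower well fluorescence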
PRMT1 inh conf: confirmation of human PRMT1 inhibitors; shares compounds with PRMT1 FP inh; recombinant His-PRMT1, activity-based probe fluorescence polarization; inhibition, % at 2.79 µM; hit rate 42% among 3,300;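 active means mean inhibition across replicates above the hit cutoff derived for the earlier primary screen, cut at about 22% in these data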
Starred values were filed as active, the others as inactive.

`Cc1cccc(/C=N/Nc2ccc3ccccc3n2)c1` gave LANA-H2A inh 1, PRMT1 FP inh 4, Rtt109 Vps75 8, ABHD5 PLIN5 PPI -6 and rCAG RNA binder 2.
`CSCCC(c1nc2ccccc2[nH]1)n1c(=O)c(-c2ccco2)nc2ccccc21` (stereo not drawn) gave PRMT1 FP inh 45*, ABHD5 PLIN5 PPI 34*, rCAG RNA binder 17, ABHD5 PLIN5 conf 34*, HNF4 split-luc 40* and PRMT1 inh conf 16.
Cc1ccc(/C=C2/NC(=O)N(Cc3ccccc3F)C2=O)o1 was read as LANA-H2A inh 4, PRMT1 FP inh 83*, Rtt109 Vps75 14, ABHD5 PLIN5 PPI 40*, rCAG RNA binder 14, ABHD5 PLIN5 conf 17, HNF4 split-luc 81* and PRMT1 inh conf 10.
O=C(O)/C=C/C(=O)c1ccc2c(c1)CCc1ccccc1-2 was read as ALR H2O2 inh 59, LANA-H2A inh -6, PRMT1 FP inh 56*, Rtt109 Vps75 144*, ABHD5 PLIN5 PPI 95*, rCAG RNA binder 20, ABHD5 PLIN5 conf 104*, HNF4 split-luc 110* and PRMT1 inh conf 72*.
For CCOc1ccc2nc(NC(=O)CS(=O)(=O)c3ccccc3)sc2c1 the results were ALR H2O2 inh -22, LANA-H2A inh -1, PRMT1 FP inh 2, Rtt109 Vps75 4, ABHD5 PLIN5 PPI -6 and rCAG RNA binder 12.
`O=C(c1ccccc1)N1CCN(c2ccc(Cl)cc2)CC1` gave ALR H2O2 inh 66, LANA-H2A inh -2, PRMT1 FP inh 2, Rtt109 Vps75 -4, ABHD5 PLIN5 PPI 9 and rCAG RNA binder -8.
`COc1ccc2c(c1)[C@@]1(OCCC=C[C@H]1C)C(=O)N2C/C=C(\C)CCC=C(C)C` gave PRMT1 FP inh -2 and rCAG RNA binder -1.
Screening O=C(COC(=O)c1cc(-c2ccc(Cl)s2)nc2ccccc12)NCc1ccco1 returned ALR H2O2 inh 92*, LANA-H2A inh -2, PRMT1 FP inh 30*, Rtt109 Vps75 0, ABHD5 PLIN5 PPI 38*, rCAG RNA binder 36*, ABHD5 PLIN5 conf 59*, HNF4 split-luc 56*, rCAG bind conf 15, dCAG dye counter 6.6* and PRMT1 inh conf 3.
Fc1cccc(Cc2c(-c3ccco3)nc3c(Cl)cc(C(F)(F)F)cn23)c1 was read as PRMT1 FP inh 38*, ABHD5 PLIN5 PPI 53*, rCAG RNA binder 32, ABHD5 PLIN5 conf 70*, HNF4 split-luc 83* and PRMT1 inh conf 23*.
For CCOC(=O)N(C)[C@H]1C[C@H]2c3[nH]c4c(-c5ccc6c(c5)OCO6)cccc4c3CCN2C(=O)[C@H]1[C@H](C)O the results were PRMT1 FP inh 0 and rCAG RNA binder 9.
`COCCn1c(SCC(=O)Nc2ccc(OC)c(S(N)(=O)=O)c2)nc2ccccc21` gave ALR H2O2 inh -26, LANA-H2A inh -7, PRMT1 FP inh 1, Rtt109 Vps75 32, ABHD5 PLIN5 PPI -2 and rCAG RNA binder 6.
Cc1nnc(N=c2ssnc2Cl)o1 was read as ALR H2O2 inh 30, LANA-H2A inh -6, PRMT1 FP inh 49*, Rtt109 Vps75 8, ABHD5 PLIN5 PPI 47*, rCAG RNA binder 5, ABHD5 PLIN5 conf 98*, HNF4 split-luc 110* and PRMT1 inh conf 70*.
For Cc1cc(C)c2c(=O)n(CC(=O)N3CCC(N4CCCCC4)CC3)sc2n1 the results were ALR H2O2 inh 22, LANA-H2A inh 3, PRMT1 FP inh 78*, Rtt109 Vps75 inconclusive, ABHD5 PLIN5 PPI 34*, rCAG RNA binder 6, ABHD5 PLIN5 conf 33*, HNF4 split-luc 98* and PRMT1 inh conf 4.
CN(c1ccccc1)S(=O)(=O)c1ccc(NC(=O)c2nc(S(C)(=O)=O)ncc2Cl)cc1 was read as ALR H2O2 inh 8, LANA-H2A inh 6, PRMT1 FP inh 40*, Rtt109 Vps75 11, ABHD5 PLIN5 PPI 78*, rCAG RNA binder 6, ABHD5 PLIN5 conf 91*, HNF4 split-luc 106* and PRMT1 inh conf 49*.
Screening Brc1ccc2nc(-c3ccco3)c(Cc3ccccc3)n2c1 returned PRMT1 FP inh 42*, ABHD5 PLIN5 PPI 59*, rCAG RNA binder 29, ABHD5 PLIN5 conf 63*, HNF4 split-luc 95* and PRMT1 inh conf 15.
CCCCNC(=O)C[C@H]1C[C@@]2(C(=O)OC)C(=C[C@H](COCc3ccccc3)O[C@@H]2C)N(Cc2ccc3c(c2)OCO3)C1=O was read as PRMT1 FP inh 2 and rCAG RNA binder 2.
Screening CC1CCN(c2ccc(S(=O)(=O)N3CCC(C)CC3)cc2N)CC1 returned ALR H2O2 inh 0, LANA-H2A inh -2, PRMT1 FP inh -3, Rtt109 Vps75 2, ABHD5 PLIN5 PPI -11 and rCAG RNA binder -1.
Cc1c(NC(=O)CSc2nnc(N)s2)c(=O)n(-c2ccccc2)n1C was read as ALR H2O2 inh 4, LANA-H2A inh 0, PRMT1 FP inh -2, Rtt109 Vps75 -5, ABHD5 PLIN5 PPI -2 and rCAG RNA binder -3.
Screening CCOc1ccc(C(C)=O)cc1COC(=O)c1ccccc1C(=O)N(C)Cc1ccccc1 returned PRMT1 FP inh 2, Rtt109 Vps75 15, ABHD5 PLIN5 PPI 4 and rCAG RNA binder -10.
CCCCCNC(=O)C(c1ccc(OC)cc1)n1c(=O)c(-c2ccco2)nc2ccccc21 (stereo not drawn) was read as PRMT1 FP inh 28*, ABHD5 PLIN5 PPI 71*, rCAG RNA binder 32, ABHD5 PLIN5 conf 96*, HNF4 split-luc 62* and PRMT1 inh conf 14.
COc1ccc(C(=O)NC(=S)NNC(=O)c2ccc(C)cc2)cc1 was read as ALR H2O2 inh 0, LANA-H2A inh 4, PRMT1 FP inh 0, Rtt109 Vps75 4, ABHD5 PLIN5 PPI -2 and rCAG RNA binder 16.
For CC(=O)c1ccc(N2CCN(C(=O)C3CCC3)CC2)cc1 the results were LANA-H2A inh -3, PRMT1 FP inh -1, Rtt109 Vps75 -6, ABHD5 PLIN5 PPI 2 and rCAG RNA binder -5.
For Fc1ccc(Nc2nc(NCc3cccs3)nc3ccsc23)cc1 the results were PRMT1 FP inh 1, ABHD5 PLIN5 PPI -2 and rCAG RNA binder 3.
For CC(C)[C@H](NC(=O)OC(C)(C)C)c1nnc(S(=O)(=O)Cc2c(F)cccc2Cl)o1 the results were ALR H2O2 inh 14, LANA-H2A inh -1, PRMT1 FP inh 30*, Rtt109 Vps75 1, ABHD5 PLIN5 PPI 71*, rCAG RNA binder -9, ABHD5 PLIN5 conf 85*, HNF4 split-luc 108* and PRMT1 inh conf 21.
O=S(=O)(CC1NCc2cc(F)ccc21)NC1CCCC1 (stereo not drawn) was read as PRMT1 FP inh 11 and rCAG RNA binder 9.

Screening results deposited in PubChem BioAssay by several laboratories.
